PubChem BioAssay
Where a SMILES comes first, the peptide text is derived from it.

Target: 6-phosphogluconate dehydrogenase, decarboxylating (Homo sapiens) (UniProt P52209)
Assay: 6PGD enzyme inhibitors, primary screen, biochemical, human, recombinant enzyme, NADPH absorbance (AID 1159550)
Conditions: recombinant 6PGD, NADPH absorbance 341 nm; at 10 µM; active compounds read high;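 active means at least 20% inhibition of 6-phosphogluconate dehydrogenase activity; inactive means the rest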

6-phosphogluconate dehydrogenase, decarboxylating (Homo sapiens), sequence (P52209 whole entry, looked up): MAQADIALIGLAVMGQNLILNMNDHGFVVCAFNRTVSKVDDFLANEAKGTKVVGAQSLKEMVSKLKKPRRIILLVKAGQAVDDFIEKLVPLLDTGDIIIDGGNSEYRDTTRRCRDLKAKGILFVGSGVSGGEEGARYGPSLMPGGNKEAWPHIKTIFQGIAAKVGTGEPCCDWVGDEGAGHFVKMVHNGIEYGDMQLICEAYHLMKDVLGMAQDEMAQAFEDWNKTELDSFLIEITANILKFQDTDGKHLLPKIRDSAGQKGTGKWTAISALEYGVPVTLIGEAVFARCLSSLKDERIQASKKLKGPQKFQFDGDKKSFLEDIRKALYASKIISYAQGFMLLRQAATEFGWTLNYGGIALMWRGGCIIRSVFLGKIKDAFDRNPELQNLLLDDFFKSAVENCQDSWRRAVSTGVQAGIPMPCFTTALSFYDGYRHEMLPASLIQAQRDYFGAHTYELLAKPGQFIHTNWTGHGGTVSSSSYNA

inhibition, inactive:
O=C(O)Cc1cc(I)c(Oc2cc(I)c(O)c(I)c2)c(I)c1 -3.72%
CCOC(=O)C(=O)C1(C(=O)OCC)Oc2cc(OC)cc(OC)c2C(=O)C1c1ccccc1 (configuration not stated) 14.2%
CC(C)CC(NC(=O)C1CCCN1C(=O)C(N)C(C)C)C(=O)O (configuration not stated) 14%
C#CC1(O)CCC2C3CCc4cc(O)ccc4C3CCC21C (configuration not stated) 14.4%
CC(C)c1c(O)ccc2c1CCC1[C@@](C)(C(=O)O)CCC[C@]21C (some centres not stated) 17.5%
C[C@@H]1O[C@@H](O[C@H]2[C@H](O[C@H]3CC[C@@]4(C)[C@@H](CC[C@]5(C)[C@@H]4CC=C4[C@@H]6CC(C)(C)CC[C@]6(C(=O)O[C@@H]6O[C@H](CO[C@@H]7O[C@H](CO)[C@@H](O[C@@H]8O[C@@H](C)[C@H](O)[C@@H](O)[C@H]8O)[C@H](O)[C@H]7O)[C@@H](O)[C@H](O)[C@H]6O)CC[C@]45C)[C@]3(C)CO)OC[C@H](O)[C@@H]2O)[C@H](O)[C@H](O)[C@H]1O 5.65%
O=C(O)[C@H]1CCCNC1 2.88%
CC(C)c1c(O)ccc2c1CCC1C(C)(CO)CCCC21C (configuration not stated) -0.0186%
CCOC(=O)C1(O)Oc2cc(OC)cc(OC)c2C(=O)C1c1ccccc1 (configuration not stated) -4.01%
C[C@@H]1CC[C@@]2(OC1)O[C@H]1C[C@H]3[C@@H]4CC=C5C[C@@H](O)CC[C@]5(C)[C@H]4CC[C@]3(C)[C@H]1[C@@H]2C 10.6%
N[C@@H](Cc1ccccc1)C(=O)N[C@@H](Cc1ccc(O)cc1)C(=O)O (H-Phe-Tyr-OH) -6.19%
CC(C)=CCc1c(O)cc(C)oc1=O -5.39%
CC[C@H](C(=O)[C@@H](C)[C@@H](O)[C@H](C)[C@@H]1O[C@@H]([C@@H](CC)C(=O)O)[C@@H](C)C[C@@H]1C)[C@H]1O[C@]2(C=C[C@@H](O)[C@]3(CC[C@@](C)([C@H]4CC[C@](O)(CC)[C@H](C)O4)O3)O2)[C@H](C)C[C@@H]1C -15.5%
COc1cc2c(cc1O)[C@@H](Cc1ccc(O)cc1)[N+](C)(C)CC2 16.9%
NCCCC(N)CC(=O)NCC1NC(=O)C(CO)NC(=O)C(N)CNC(=O)C(C2CCNC(N)=N2)NC(=O)/C(=C/NC(N)=O)NC1=O (configuration not stated) -0.986%
CCOC(=O)c1c(C)cc(O)c(C)c1O -2.48%
C[C@H]1[C@@H](O)O[C@@H]2OC3(C)CC[C@H]4[C@H](C)CC[C@@H]1[C@@]24OO3 -22.8%
COc1ccc(C2COc3cc(O)ccc3C2)c(OC)c1O (configuration not stated) 1.81%
CC(=O)O[C@@H]1CC2C(C)(C)C(=O)[C@@H]3O[C@@H]3[C@]2(C)C2CC[C@]3(C)C(=CC(=O)O[C@H]3c3ccoc3)[C@@]21C (some centres not stated) 0.52%
NC1(C(=O)O)CCC1 2.05%
COc1cc(O)c(C(=O)/C=C/c2ccccc2)c(OC)c1 -2.81%
CC(C)CC(NC(=O)CN)C(=O)NC(Cc1ccccc1)C(=O)O (stereo not drawn) (H-Gly-Leu-Phe-OH; configuration not given here) 6.11%
C=CCCCCCCCCCCC/C=C/C(O)COC(C)=O (configuration not stated) -11.7%
COc1ccc(-c2coc3cc(O)c(OC)cc3c2=O)cc1 10.5%
COc1cc2c(cc1OC)[C@@H]1C(=O)c3c(O)cc4c(c3O[C@@H]1CO2)C=CC(C)(C)O4 12.7%
NC(=O)NCC(N)C(=O)O (configuration not stated) -2.17%
CC(C)CCC[C@@H](C)[C@H]1CC[C@H]2[C@@H]3CC[C@@H]4C[C@H](O)CC[C@]4(C)[C@H]3CC[C@]12C -3.72%
CCC1(C2OC(C3OC(O)(CO)C(C)CC3C)CC2C)CCC(C2(C)CCC3(CC(O)C(C)C(C(C)C(OC)C(C)C(=O)O)O3)O2)O1 (configuration not stated) 3.18%
CC12CCC3c4ccc(OC(=O)c5ccccc5)cc4CCC3C1CCC2=O (configuration not stated) -9.5%
CC1(C)C(=O)[C@H]2C[C@]3(O)C4=CC(=O)O[C@@H](c5ccoc5)[C@@]4(C)CCC3[C@](C)(C2=O)[C@H]1CC(=O)O (some centres not stated) -7.25%
CC(=O)O[C@H](CC(=O)[O-])C[N+](C)(C)C -15.2%
COC(=O)C[C@H]1C(C)(C)[C@H](O)[C@@H]2CC3=C4CC(O)O[C@@H](c5ccoc5)[C@@]4(C)CCC3[C@]1(C)C2=O (some centres not stated) -7.8%
